Measured values reported in PubChem BioAssay (NCI).
About 83,000 compounds went through this panel and 20% of them were active in at least one assay; those are over-represented in the sample as a whole.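 The endpoint reported here, percent growth, reads 100 for growth as untreated, 0 for no net growth and -100 for all cells dead.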 Activity calls are given as the source filed them. Rule for the calls: active = growth percent below 10; inactive = the rest.

Tests used:
Test in all cases: NCI-60 one-dose screen, 48 h (100 = growth as untreated, 0 = no growth, -100 = all killed)
EKVX NSCLC = conditions: 10 µM
SN12C renal = conditions: 10 µM unless noted
UO-31 renal = conditions: 10 µM unless noted
TK-10 renal = conditions: 10 µM unless noted
ACHN renal = conditions: 10 µM unless noted
CAKI-1 renal = conditions: 10 µM unless noted
A498 renal = conditions: 10 µM unless noted
CCRF-CEM leukemia = conditions: 10 µM
MOLT-4 leukemia = conditions: 10 µM unless noted
SR leukemia = conditions: 10 µM unless noted
RPMI-8226 leukemia = conditions: 10 µM unless noted
OVCAR-8 ovarian = conditions: 10 µM unless noted
OVCAR-5 ovarian = conditions: 10 µM unless noted
OVCAR-4 ovarian = conditions: 10 µM unless noted
SK-OV-3 ovarian = conditions: 10 µM unless noted
IGROV1 ovarian = conditions: 10 µM unless noted
OVCAR-3 ovarian = conditions: 10 µM unless noted
HS 578T breast = conditions: 10 µM unless noted
NCI/ADR-RES ovarian = conditions: 10 µM unless noted
SK-MEL-2 melanoma = conditions: 10 µM unless noted

| SMILES | growth (EKVX NSCLC) | growth (SN12C renal) | growth (UO-31 renal) | growth (TK-10 renal) | growth (ACHN renal) | growth (CAKI-1 renal) | growth (A498 renal) | growth (CCRF-CEM leukemia) | growth (MOLT-4 leukemia) | growth (SR leukemia) | growth (RPMI-8226 leukemia) | growth (OVCAR-8 ovarian) | growth (OVCAR-5 ovarian) | growth (OVCAR-4 ovarian) | growth (SK-OV-3 ovarian) | growth (IGROV1 ovarian) | growth (OVCAR-3 ovarian) | growth (HS 578T breast) | growth (NCI/ADR-RES ovarian) | growth (SK-MEL-2 melanoma) |
| --- | --- | --- | --- | --- | --- | --- | --- | --- | --- | --- | --- | --- | --- | --- | --- | --- | --- | --- | --- | --- |
| O=C(Nc1ccc(-n2cc(-c3ccncc3)c(-c3ccc(Cl)c(O)c3)n2)cc1)c1ccc(Cl)c(Cl)c1 | 61.8% (inactive) | 65.7% (inactive) | 14.8% (inactive) | 33% (inactive) | 38.4% (inactive) | 0.324% (active) | 83.8% (inactive) | 40.2% (inactive) | 22.3% (inactive) | 5.94% (active) | -25.9% (active) | 38.5% (inactive) | 56.5% (inactive) | 47.4% (inactive) | 34.1% (inactive) | 67.4% (inactive) | 61.3% (inactive) | -35.1% (active) | 51.6% (inactive) | – |
| O=c1c2c(c3ccccc3n1-c1ccccc1)NC(=S)NC2c1ccc(Cl)cc1 (stereo not given) | 20% (inactive) | 50.1% (inactive) | 47.6% (inactive) | 10.8% (inactive) | 52.7% (inactive) | 33.2% (inactive) | 50.6% (inactive) | 7.43% (active) | 25.4% (inactive) | 26% (inactive) | 8.62% (active) | 41.3% (inactive) | 45.5% (inactive) | 76% (inactive) | 50.3% (inactive) | 40.1% (inactive) | 47.5% (inactive) | -3.16% (active) | 78.3% (inactive) | – |
| O=C(c1ccccc1)c1ccccc1-c1ccccc1 | 58.8% (inactive) | 31.3% (inactive) | 44.5% (inactive) | 8.04% (active) | 33.7% (inactive) | 17.4% (inactive) | 43.1% (inactive) | 11% (inactive) | 30.4% (inactive) | 19.2% (inactive) | 13.6% (inactive) | 36.7% (inactive) | 52.6% (inactive) | 83.3% (inactive) | 23.5% (inactive) | 41.7% (inactive) | 13.3% (inactive) | -6.36% (active) | -23.7% (active) | – |
| CC(=O)Oc1cc2ccccc2cc1C(C)C | – | 111% (inactive) | 88.7% (inactive) | – | 97.4% (inactive) | 106% (inactive) | 81% (inactive) | – | 109% (inactive) | – | 109% (inactive) | 104% (inactive) | 98.9% (inactive) | 108% (inactive) | 104% (inactive) | 123% (inactive) | 115% (inactive) | 99.8% (inactive) | 116% (inactive) | 85.7% (inactive) |
| CCCCN(CCC)CCCCCCCCCCN1CCCc2ccccc21 | – | – | 54.3% (inactive) | 82.7% (inactive) | 82.7% (inactive) | 63.2% (inactive) | – | 26.8% (inactive) | 50.5% (inactive) | 10.5% (inactive) | -2.32% (active) | 102% (inactive) | 108% (inactive) | 79.4% (inactive) | 81.4% (inactive) | 48.5% (inactive) | 53.7% (inactive) | – | 90.1% (inactive) | 92.3% (inactive) |
| CC(C)C(=O)c1ccc(Cl)s1 | – | 99.3% (inactive) | 79.1% (inactive) | – | 104% (inactive) | 107% (inactive) | 79.6% (inactive) | – | 97.4% (inactive) | – | – | 102% (inactive) | 105% (inactive) | 90.5% (inactive) | 101% (inactive) | 96.2% (inactive) | 106% (inactive) | 100% (inactive) | 104% (inactive) | 96.5% (inactive) |
| COc1ccc(C(=O)NCCNc2nccc(-c3c(-c4ccc(F)cc4)nc4sccn34)n2)cc1 | 66.8% (inactive) | 70% (inactive) | 34.3% (inactive) | 29.1% (inactive) | 29.2% (inactive) | 43.6% (inactive) | 56.1% (inactive) | 48.1% (inactive) | 59.8% (inactive) | 44.1% (inactive) | 40.5% (inactive) | 49.4% (inactive) | 62.4% (inactive) | 80.5% (inactive) | 70.6% (inactive) | 31% (inactive) | 80.7% (inactive) | 28.7% (inactive) | 62.3% (inactive) | – |
| CCOc1ccc(Br)cc1/C=C(\C#N)c1ccc([N+](=O)[O-])cc1 | – | 85.3% (inactive) | 81.5% (inactive) | – | 68% (inactive) | 77.7% (inactive) | 80.2% (inactive) | – | 82.7% (inactive) | – | 84.7% (inactive) | 70% (inactive) | 94.6% (inactive) | 45.2% (inactive) | 44.4% (inactive) | 71.4% (inactive) | 65.8% (inactive) | 7.59% (active) | 85.2% (inactive) | 88.6% (inactive) |
| COc1cc(-c2nn(-c3ccc(NC(=O)c4ccc(Cl)c(C(F)(F)F)c4)cc3)cc2-c2ccncc2)ccc1Cl | 24.3% (inactive) | 52.7% (inactive) | 16.3% (inactive) | 6.27% (active) | 18.2% (inactive) | -16.7% (active) | 31.9% (inactive) | 6.52% (active) | 3.94% (active) | 2.82% (active) | -23% (active) | 49.2% (inactive) | 55.7% (inactive) | 46.4% (inactive) | 60.5% (inactive) | 46.7% (inactive) | 28.7% (inactive) | -49.7% (active) | 30.7% (inactive) | – |
| O=C(NC(=S)NNC(=S)NNc1ccccc1)c1ccccc1 | – | 25.7% (inactive) | 54% (inactive) | – | 70.7% (inactive) | 55.9% (inactive) | 78.9% (inactive) | – | 39.3% (inactive) | – | 19.8% (inactive) | 20.9% (inactive) | 59.7% (inactive) | 84.8% (inactive) | 89.9% (inactive) | 33.4% (inactive) | 71.6% (inactive) | 15.2% (inactive) | 75.4% (inactive) | 24.2% (inactive) |
| OCCN1CCCN(CCCN2c3ccccc3Sc3ccc(C(F)(F)F)cc32)CC1 | – | 62.9% (inactive) | 41.8% (inactive) | – | 68% (inactive) | 85.7% (inactive) | 73.7% (inactive) | – | 23.4% (inactive) | – | 42.2% (inactive) | 91% (inactive) | 83.9% (inactive) | 54.4% (inactive) | 77.3% (inactive) | 41.3% (inactive) | 78.7% (inactive) | 29.1% (inactive) | 73.5% (inactive) | 81.5% (inactive) |
| Cc1ccc(C(=O)C(Br)C(Br)c2ccccc2)cc1 (stereo not given) | – | 86.4% (inactive) | 66.9% (inactive) | – | 44.3% (inactive) | 55.1% (inactive) | 75.6% (inactive) | – | 46% (inactive) | – | 48.2% (inactive) | 96.6% (inactive) | 102% (inactive) | 71.9% (inactive) | 114% (inactive) | 62.5% (inactive) | 61.7% (inactive) | 98.2% (inactive) | 105% (inactive) | 113% (inactive) |
| COc1cc(-c2nn(-c3ccc(NC(=O)Nc4cc(C(F)(F)F)cc(C(F)(F)F)c4)cc3)cc2-c2ccncc2)ccc1Cl | -1.64% (active) | 17.3% (inactive) | -7.1% (active) | -32.5% (active) | 4.08% (active) | -12.5% (active) | -1.9% (active) | 16.6% (inactive) | 7.23% (active) | -0.776% (active) | -2.24% (active) | 9.59% (active) | 18.8% (inactive) | -12.2% (active) | -3.31% (active) | 8.43% (active) | -20.9% (active) | -34% (active) | 3.86% (active) | – |
| N#Cc1ccc(OCc2nc(N)nc(N)c2-c2ccc(Cl)c(Cl)c2)cc1 | – | – | 40.4% (inactive) | 40.9% (inactive) | 19.4% (inactive) | 13.9% (inactive) | 38.5% (inactive) | 18.5% (inactive) | 22.9% (inactive) | 26% (inactive) | 67.7% (inactive) | 19.5% (inactive) | 36.9% (inactive) | 98.6% (inactive) | 38.5% (inactive) | 24.3% (inactive) | 45.8% (inactive) | – | 38.9% (inactive) | 29.8% (inactive) |
| CCCCCCN(CCCCCC)CCC(=O)Nc1ccc(S(=O)(=O)c2ccc(NC(=O)CCN(CCCCCC)CCCCCC)cc2)cc1 | – | 81.4% (inactive) | 52.3% (inactive) | – | 88.3% (inactive) | 86.6% (inactive) | – | 51.3% (inactive) | 59.1% (inactive) | 7.85% (active) | 60.7% (inactive) | 90.8% (inactive) | 82.9% (inactive) | 77.6% (inactive) | 84.2% (inactive) | 84.3% (inactive) | 80.7% (inactive) | – | 83.8% (inactive) | 122% (inactive) |
| COc1ccc2cn3c4ccc(O)cc4[nH]c(=O)c3c2c1 | 39% (inactive) | 51.7% (inactive) | 23.6% (inactive) | -2.48% (active) | 28.3% (inactive) | 16.9% (inactive) | 24.5% (inactive) | 29.2% (inactive) | 15.2% (inactive) | 16.1% (inactive) | 13.2% (inactive) | 12.7% (inactive) | 21% (inactive) | -2.67% (active) | -1.15% (active) | 17.6% (inactive) | -7.15% (active) | -22.4% (active) | -39% (active) | – |
| O=C(/C(Br)=C/c1ccccc1)c1ccccc1 | – | – | -62.5% (active) | 3.38% (active) | -71.3% (active) | -28.4% (active) | – | – | -25.2% (active) | -24.9% (active) | – | -26.5% (active) | 58.3% (inactive) | 25.7% (inactive) | 105% (inactive) | 27.5% (inactive) | -31.5% (active) | – | -11% (active) | 15.2% (inactive) |
| CC(CCN1CCN(CCC(C)CC(C)(C)C)C1CC(C)CC(C)(C)C)CC(C)(C)C (stereo not given) | 82.6% (inactive) | 91.2% (inactive) | 66.2% (inactive) | 85.2% (inactive) | 90.4% (inactive) | 96.4% (inactive) | 112% (inactive) | 83.1% (inactive) | 88.7% (inactive) | 5.62% (active) | 76.4% (inactive) | 89.8% (inactive) | 90.4% (inactive) | 98.2% (inactive) | 96.4% (inactive) | 81.7% (inactive) | 73.3% (inactive) | 112% (inactive) | 98.3% (inactive) | – |
